In all, about 190,000 compounds went through this assay and about 1,300 (0.68%) were called active. This excerpt belongs to a sample that is enriched for actives. Unmarked numbers belong to inactive results. No stated cut-off is given here; in the data, active means inhibition above about 50%; inactive means the rest.
target: Mannose-6-phosphate isomerase (Homo sapiens) (UniProt P34949); experiment: human PMI inhibitors, high substrate, primary screen, biochemical, fluorescence intensity, high mannose 6-phosphate (AID 1220); conditions: recombinant PMI enzyme, coupled fluorescence intensity; at 20 µM; active compounds read high
Sequence (P34949 whole entry, looked up): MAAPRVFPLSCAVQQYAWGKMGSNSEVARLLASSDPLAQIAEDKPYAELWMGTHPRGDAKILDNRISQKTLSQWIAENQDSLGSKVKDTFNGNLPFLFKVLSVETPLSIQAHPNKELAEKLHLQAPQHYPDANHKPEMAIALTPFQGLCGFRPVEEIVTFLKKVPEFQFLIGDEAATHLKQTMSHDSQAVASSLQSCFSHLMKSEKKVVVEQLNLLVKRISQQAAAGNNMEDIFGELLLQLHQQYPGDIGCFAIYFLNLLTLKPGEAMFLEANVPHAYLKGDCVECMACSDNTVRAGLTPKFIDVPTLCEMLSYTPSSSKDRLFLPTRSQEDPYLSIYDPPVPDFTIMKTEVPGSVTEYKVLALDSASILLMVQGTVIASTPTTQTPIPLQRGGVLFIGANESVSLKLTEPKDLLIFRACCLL

Row | SMILES | inhibition
1 | Cc1cccc(OC(=O)CCN2C(=O)C3C4C=CC(C5CC45)C3C2=O)c1C (centres undefined) | -6.4%
2 | Nc1ccc2ncccc2c1N | 49.6%
3 | Cc1cc(S(=O)(=O)NCC(C)C)ccc1OCC(=O)NCC1CCCO1 (centres undefined) | 15.5%
4 | COc1ccc(CN2CCc3cc(OC)c(OC)cc3C2)cc1O | 4.1%
5 | CCOC(=O)c1c(C)oc2c1c(C(c1cccnc1)N1CCOCC1)c(O)c1ccccc12 (centres undefined) | 58% (active)
6 | CC(=O)Nc1cccc(NC(=S)Nc2ccc(F)c(Cl)c2)c1 | 41.1%
7 | CC12CN3CC(C)(CN(C1)C3c1ccc3ccccc3c1O)C2=O (centres undefined) | 53.1% (active)
8 | O=C(NCc1ccco1)/C(=C/C=C/c1ccccc1)NC(=O)c1ccco1 | 6%
9 | O=C(NCc1ccccc1)C1=C[C@H](c2ccc(C(F)(F)F)cc2)C[C@H](OCc2ccc(CO)cc2)O1 | 46.8%
10 | O=C(Cc1ccccc1F)Nc1cccc2cccnc12 | -1.1%
11 | Oc1ccc2cc(Br)ccc2c1CN1CCCC1 | 43.2%
12 | Cc1ccc(N2C(N)=C(C#N)C(c3cccs3)C3=C2CC(C)(C)CC3=O)cc1 (centres undefined) | 8.2%
13 | COc1ccccc1NC(=O)c1cnc2c(-c3ccccc3)c(C)nn2c1C | 8.9%
14 | COC(=O)c1ccc(NC(=O)COc2ccc(C3C(C#N)=C(N)Oc4c3ccc3ccccc43)cc2OC)cc1 (centres undefined) | 15.5%
15 | COc1ccc(NC(=S)Nc2ccc3snnc3c2)cc1 | 54.2% (active)
16 | COc1ccc(N=Cc2cc(Cl)ccc2O)cc1Cl | 40.6%
17 | O=C1CC(=O)N(CCc2ccccc2)C(=O)N1CCc1ccccc1 | 7.8%
18 | Cc1cc(-c2ccccc2)nc(N(C)C)c1S(C)(=O)=O | 2%
19 | CC(C)c1ccc(C2CC(=O)N3CN(C)CSC3=C2C#N)cc1 (centres undefined) | 28.9%
20 | C=CCOc1ccc(C=Nc2ccc(OC)cc2)c(O)c1 | 49%
21 | c1ccc2c(c1)NC1(CCCCC1)n1c-2nc2ccccc21 | 8.3%
22 | CN(C)CCCN(C(=O)COc1ccccc1)c1nc2c(F)cccc2s1 | -2.9%

Row | SMILES | inhibition
23 | O=[N+]([O-])c1ccc(O)c(C=Nc2ccc3oc(Cc4ccc(Cl)cc4)nc3c2)c1 | 61.1% (active)
24 | CN1C=CC2=C(C#N)C(N)C(C#N)(C#N)[C@H](c3ccccc3)[C@H]2C1 (some centres undefined) | 61% (active)
25 | CC1CC1C(=O)OCC(=O)NCc1ccc(Cl)cc1Cl (centres undefined) | -7.7%
26 | O=C(NCc1ccccc1)Nc1cccn(Cc2ccccc2Cl)c1=O | 38.2%
27 | CCN(CC)CCNC(=O)C(C(=O)c1ccccc1)n1ccccc1=O (centres undefined) | 1.8%
28 | CCOc1cc(NC(=S)Nc2cccc(OC)c2)c(OCC)cc1NC(=O)c1ccc(C)cc1 | 55.1% (active)
29 | OC1CCCN(Cc2cn(Cc3ccccc3)nc2-c2cc3ccccc3o2)C1 (centres undefined) | 15.3%
30 | CC(C)(C)c1nn(-c2ccccc2)c2[nH]c(=O)c(CNc3ccc4c(c3)OCCO4)cc12 | 5.7%
31 | CCOc1cc(N2CCOCC2)c(OCC)cc1NC(=O)c1nc2nc(C)cc(C)n2n1 | 14.6%
32 | Nc1ccccc1N1CCOCC1 | -0.3%
33 | Oc1ccc(CN2CCC(Cc3ccccc3)CC2)c2cccnc12 | 46.2%
34 | CC(=O)N(C)c1ccc(NC(=S)Nc2ccccc2)cc1 | 2.5%
35 | COc1ccc(N2CCN(CCC3Oc4cc([N+](=O)[O-])ccc4NC3=O)CC2)cc1 (centres undefined) | 38.8%
36 | C=CCNC1=C(Cl)C(=O)c2ccccc2C1=O | 38.6%
37 | COc1cc(NC(=S)Nc2ncccc2C)cc(OC)c1OC | 31%
38 | CCC(=O)N(C1=C(NC)C(=O)c2ccccc2C1=O)C(C)C | 62.3% (active)
39 | COc1ccc(NS(=O)(=O)c2cccc(NC(=O)CCS(=O)(=O)c3ccccc3)c2)cc1 | 8.9%
40 | CCNc1nc2[nH]c(=O)c3c(c2s1)OC(N)=C(C#N)C3c1ccc(C)cc1 (centres undefined) | 62.6% (active)
41 | Cc1cc(/C=C2\SC(N)=NC2=O)c(C)n1-c1ccc(F)cc1 | 32.4%
42 | CC(=O)Nc1ccc(S(=O)(=O)N2CCN(C(=O)N3CCOCC3)CC2)cc1 | 1.8%
43 | CCC(Sc1nc(C)cc(C)n1)C(=O)Nc1cc(C)on1 (centres undefined) | -8.4%
44 | COc1ccc(CN2CCN(C(=O)c3cc(OC)c(OC)c(OC)c3)CC2)cc1OC | -8.2%

Row | SMILES | inhibition
45 | COc1ccc(COc2ccc(C3C(S(=O)(=O)c4ccccc4)CON3C)cc2OC)cc1 (centres undefined) | -2.4%
46 | S=C(Nc1ccc2nccnc2c1)N1CCOCC1 | 69.2% (active)
47 | NC(=O)Cc1ccc(C(=O)c2ccccc2F)s1 | -7%
48 | Cc1nnc(NC(=O)CSc2nnc(-c3ccc(S(=O)(=O)N4CCCC4)cc3)n2C)s1 | -8.6%
49 | CC(C)NC(=O)c1ccccc1NC(=O)Cc1ccc(Cl)cc1 | -7.2%
50 | CCC(=O)NC(/C=C/c1ccccc1)c1cc([N+](=O)[O-])c2cccnc2c1O (centres undefined) | 46.8%
51 | O=C1CC(C(=O)N(c2ccccc2)C(C(=O)NC2CCCC2)c2ccncc2)CS1 (centres undefined) | 0.6%
52 | COc1ccc(NC(=O)c2ccc(NC(=O)C(C)C)cc2)c([N+](=O)[O-])c1 | 1.6%
53 | Cc1ccc(C)n1-c1ccccc1N1CCCCC1 | -1.9%
54 | Cc1cc(=O)oc2c(CN(CC(C)C)CC(C)C)c(O)ccc12 | -3.3%
55 | CCN1C(=O)c2cccc3c(NC(=O)C(C)(C)C)ccc1c23 | 11.8%
56 | COc1ccc(NC(=S)N2CCC(C(O)(c3ccccc3)c3ccccc3)CC2)cc1 | 7%
57 | CCN1C2=C(C(=O)CCC2)C(c2ccc(O)cc2)C2=C1CCCC2=O | -9.2%
58 | CSc1ccccc1NC(=O)COc1ccc(Cl)cc1 | 3.4%
59 | O=C(COC(=O)c1cccs1)Nc1cc(S(=O)(=O)N2CCOCC2)ccc1Cl | -2.3%
60 | COc1cc(/C=N\NC(=O)C2C(=O)NCC2c2ccccc2)cc(OC)c1O (centres undefined) | 50.9% (active)
61 | Oc1ccc(-c2cn3c(n2)SCC3)cc1O | 53.1% (active)
62 | Cc1ccc(C(=O)COC(=O)c2c(C)cc(=O)oc2C)cc1[N+](=O)[O-] | 58.1% (active)
63 | O=C1CCC2=C(CCCC2=O)N1 | 0.9%
64 | Cc1cnc(C(=O)N2CCCC(C(=O)c3ccc(C(C)(C)C)cc3)C2)cn1 (centres undefined) | 5.6%
